Drawing on PubChem BioAssay (Tox21), this text covers Potency and outcome for 8 compounds.

Test [1] can be described thus: qHTS assay for small molecule agonists of the p53 signaling pathway (AID 651631; calls by dose curve; note: nearly all actives have a fitted effect of over 15% in size; note: potency is the fitted concentration of half-maximal effect). The gist of the method: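 Read-out is beta-lactamase FRET fluorescence measured 2 h after substrate addition at room temperature, in HCT-116 cells with a p53 response element-driven reporter exposed to compounds for 16 h at 37 °C.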
The nature of test [2]: qHTS assay for small molecules that induce genotoxicity in human embryonic kidney cells expressing luciferase-tagged ATAD5 (AID 651632). Note: nearly all actives have a fitted effect of over 15% in size. The gist of the method:
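Increased luciferase signal from ATAD5-tagged reporter cells indicates DNA-damage-driven ATAD5 induction. HEK293T cells are treated for 16 hr at 37C before detection with Amplite.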

A short description of test [3]: qHTS assay for small molecule agonists of the p53 signaling pathway - cell viability (AID 651633; calls by dose curve; note: nearly all actives have a fitted effect of over 30% in size; note: potency is the fitted concentration of half-maximal effect). In a few lines: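 Viability counter-read: CellTiter-Glo luminescence (30 min, room temperature) in the same p53RE-bla plates. These plates had been exposed to compounds for 16 h at 37 C.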
On the technique in general: In qHTS, concentration-response curves come from the screen itself.

Test [4] can be described thus: qHTS assay for small molecule disruptors of the mitochondrial membrane potential - cell viability (AID 720634; calls by dose curve; note: nearly all actives have a fitted effect of over 20% in size; note: potency is the fitted concentration of half-maximal effect). The gist of the method: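 After overnight attachment at 37 C, HepG2 cells received compound or DMSO vehicle for 1 hr. Viability is then taken from ATP-driven luminescence following a 30 min room-temperature CellTiter-Glo step.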
Test [5] is described as follows: qHTS assay for small molecule disruptors of the mitochondrial membrane potential (AID 720635). Note: potency is the fitted concentration of half-maximal effect. In a few lines: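 Mitochondrial membrane potential tracked with Mito-MPS dye, red aggregates (ex 540/em 590 nm) against green monomers (ex 490/em 535 nm). Compound treatment 1 hr at 37C, dye 30 min in HepG2.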
The nature of test [6]: qHTS assay to test for compound auto fluorescence at 590 nm (red) in HepG2 cells (AID 720674). The gist of the method: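 1 hr compound incubation on HepG2 cells, 37 C, 5% CO2; plate read ex 540 nm / em 590 nm; intensities reported as Rose Bengal sodium equivalents.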
Test [7] is described as follows: qHTS assay to test for compound auto fluorescence at 535 nm (green) in HepG2 cells (AID 720675).
A short description of test [8]: qHTS assay to test for compound auto fluorescence at 460 nm (blue) in HEK293 cells (AID 720678). In a few lines: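 Intrinsic compound fluorescence is recorded in live HEK293 cultures after overnight incubation at 37C, 5% CO2, using excitation 405 nm and emission 460 nm. Values are referenced to triamterene.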
Test [9] is described as follows: qHTS assay to test for compound auto fluorescence at 590 nm (red) in HEK293 cells (AID 720679). In a few lines: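 Red autofluorescence, HEK293 cells: 2,000 cells/well; attach 4-5 hr 37C; add 23 nL cpd or DMSO; incubate o/n 37C 5% CO2; read Ex540/Em590; Rose Bengal sodium reference.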
The nature of test [10]: qHTS assay to test for compound auto fluorescence at 535 nm (green) in HEK293 cells (AID 720680).
Test [11] can be described thus: qHTS assay to test for compound auto fluorescence at 460 nm (blue) in HEK293 cell free culture (AID 720681). In a few lines:
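Blue fluorescence (Ex 405/Em 460 nm, triamterene-equivalent) was read immediately after pin transfer of compound or DMSO into medium (DMEM, 10% FBS) without cells.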

Test [12] can be described thus: qHTS assay to test for compound auto fluorescence at 535 nm (green) in HEK293 cell free culture (AID 720682). The gist of the method: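 Fluorescein serves as the green reference fluorophore; each compound's intrinsic emission at 535 nm (excitation 485 nm) is reported as an equivalent amount of that dye, measured in serum-containing DMEM without cells.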
A short description of test [13]: qHTS assay to test for compound auto fluorescence at 590 nm (red) in HEK293 cell free culture (AID 720683). In a few lines: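 Red-channel autofluorescence of compounds in culture medium (DMEM, 10% FBS), no cells, measured at 540/590 nm. Rose Bengal sodium is the reference fluorophore for equivalence.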
Test [14] is described as follows: qHTS assay to test for compound auto fluorescence at 590 nm (red) in HepG2 cell free culture (AID 720684). In a few lines: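 Plate contents were MEM with 10% FBS plus test compound or DMSO, no cells. Fluorescence was recorded with 540 nm excitation and 590 nm emission.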
The nature of test [15]: qHTS assay to test for compound auto fluorescence at 535 nm (green) in HepG2 cell free culture (AID 720686).
The nature of test [16]: qHTS assay to test for compound auto fluorescence at 460 nm (blue) in HepG2 cells (AID 720687). In a few lines:
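Blue-channel autofluorescence (Ex/Em 405/460 nm, triamterene-equivalent) was measured after 1 hr compound exposure at 37 C, 5% CO2. Cells were HepG2, plated overnight at 37 C in MEM plus 10% FBS.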

Test [17] addresses Glucocorticoid receptor (Homo sapiens) (UniProt P04150). The test can be described thus: qHTS assay to identify small molecule agonists of the glucocorticoid receptor (GR) signaling pathway (AID 720691; active = well fitted activation curve with a large enough effect in the signal ratio in the repeat runs, not every such curve was filed as active; the % refers to the signal ratio). The gist of the method:
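Agonist mode in a HeLa line carrying a GRE-controlled beta-lactamase reporter. Compounds act for 18 h at 37 C before a 2 h room-temperature FRET substrate step and fluorescence reading.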

Test [18] has the same target. Nature of the test: qHTS assay to identify small molecule antagonists of the glucocorticoid receptor (GR) signaling pathway (AID 720692; active = well fitted inhibition curve with a large enough effect in the signal ratio in the repeat runs, not every such curve was filed as active; the % refers to the signal ratio; note: potency is the fitted concentration of half-maximal effect). The gist of the method:
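Cells plated, rested 4 h at 37 C/5% CO2; compounds in DMSO pin-transferred; dexamethasone added to 5 nM final; 18 h at 37 C; B/G FRET substrate added, 2 h room temperature; fluorescence measured.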

A short description of test [19]: qHTS assay for small molecules that induce genotoxicity in human embryonic kidney cells expressing luciferase-tagged ATAD5 - cell viability (AID 651634; calls by dose curve; note: nearly all actives have a fitted effect of over 25% in size; note: potency is the fitted concentration of half-maximal effect). The gist of the method:
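Cytotoxicity counterscreen in HEK293T cells bearing an ATAD5-luciferase reporter: live-cell protease activity measured by CellTiter-Fluor fluorescence after 15.5 hr compound exposure.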

Test [20] is described as follows: qHTS assay to test for compound auto fluorescence at 460 nm (blue) in HepG2 cell free culture (AID 720685). The gist of the method:
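Compound (23 nL) or DMSO pinned into cell-free MEM with 10% FBS; blue fluorescence read at 405/460 nm excitation/emission, expressed as auto-fluorescence equivalency to triamterene.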

Molecules are shown by their SMILES. Where “and” joins values, the source holds several entries; their conditions need not be identical. Identical values can stand only once. Records with an inconclusive call do not appear. Some structures have more than one record in an assay (separate samples or runs), and their calls can disagree. Calls of active or inactive are those of the source. Unless noted, calls come from the whole dose curve; as a rule, active = well fitted curve in the direction sought with a large enough effect in the repeat runs; inconclusive = weak or mixed curves; inactive = no such curve, though single readings can be large; an effect the other way counts as inactive or inconclusive.

Chain of Glucocorticoid receptor (Homo sapiens) (P04150 whole entry, looked up): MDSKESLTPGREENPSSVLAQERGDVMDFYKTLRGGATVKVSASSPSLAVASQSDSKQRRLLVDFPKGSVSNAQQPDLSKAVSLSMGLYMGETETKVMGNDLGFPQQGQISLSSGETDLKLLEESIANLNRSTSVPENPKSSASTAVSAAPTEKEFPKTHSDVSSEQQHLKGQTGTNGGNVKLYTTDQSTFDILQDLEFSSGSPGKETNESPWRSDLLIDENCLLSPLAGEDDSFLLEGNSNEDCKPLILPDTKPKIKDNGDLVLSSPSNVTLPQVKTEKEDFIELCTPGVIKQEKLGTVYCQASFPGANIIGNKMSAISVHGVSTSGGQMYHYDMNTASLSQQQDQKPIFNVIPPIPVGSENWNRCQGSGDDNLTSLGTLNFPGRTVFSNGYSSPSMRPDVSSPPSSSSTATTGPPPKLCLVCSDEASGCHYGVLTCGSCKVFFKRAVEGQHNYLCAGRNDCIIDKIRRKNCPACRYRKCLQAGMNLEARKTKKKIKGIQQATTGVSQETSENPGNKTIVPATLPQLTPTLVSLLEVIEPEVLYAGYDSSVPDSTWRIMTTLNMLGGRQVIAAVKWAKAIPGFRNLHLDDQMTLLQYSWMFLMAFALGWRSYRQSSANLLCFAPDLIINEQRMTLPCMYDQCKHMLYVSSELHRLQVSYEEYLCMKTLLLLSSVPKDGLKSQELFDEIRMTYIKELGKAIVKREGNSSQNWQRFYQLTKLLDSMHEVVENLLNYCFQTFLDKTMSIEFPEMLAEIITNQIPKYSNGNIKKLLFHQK

On to `CC(=O)O[C@H]1CC[C@@]2(C)C(=CC[C@@H]3[C@@H]2CC[C@]2(C)C(=O)CC[C@@H]32)C1`, for which the Potency result in test [1], in test [2], in test [3], in test [4], in test [8] and in test [11] was “inactive” throughout. Further, the Potency result in test [16], in test [17] and in test [18] was “inactive” in each case. Further, the Potency entry in test [5] was “inactive and 54.5 µM (active)”. Besides, the compound was called inactive in [6], in test [7], in [9], in test [10], in test [12] and in test [13]. For the same compound, the outcome in test [14] and in test [15] was inactive.
As to `CC(=O)C(Cl)(Cl)Cl`, the Potency entry in test [2], in [3], in test [8], in test [11], in test [16] and in test [17] was “inactive” throughout. Besides, the Potency is 13200 nM (active) in test [19], 209 nM (active) in [4] and 743 nM (active) in test [5]. The compound was classed as inactive in test [6], in [7], in [9], in [10], in test [12] and in [13]. Also, the compound was classed as inactive in test [14] and in test [15].
As for `CC(C)CC(C)(c1ccc(O)cc1)c1ccc(O)cc1`, the Potency result in [2], in [19], in test [8], in test [11], in test [20] and in test [16] was “inactive” in each case. Further, the Potency in test [3] was 68.7 µM (active) and 61.1 µM (active); in [4] it was 34.4 µM (active) and 27.3 µM (active); in test [5], 6.87 µM (active) and 6.86 µM (active); in test [18] it was 19.5 µM (active). In addition, the compound was called inactive in test [6], in test [7], in test [9], in test [10], in test [12] and in [13]. Also, the call in test [14] and in test [15] was inactive.
Consider `COc1cc(C=O)cc2c1[C@H](COC(N)=O)[C@]1(OC(C)=O)ON2C[C@H]2[C@@H]1N2C(C)=O`, for which the Potency in [1] is 1540 nM (active). The Potency entry in test [2], in test [4], in test [5], in [8], in test [11] and in [20] was “inactive” each time. For the same compound, the Potency entry in test [16] was “inactive”. Also, the call in test [6], in test [7], in [9], in test [10], in test [12] and in test [13] was inactive. The compound was classed as inactive in [14] and in test [15].
Consider `Clc1ccc(C(c2ccccc2Cl)C(Cl)(Cl)Cl)cc1` (centres undefined), for which the Potency in test [1] is 69000 nM (active); in [18] it was 22 µM (active) and 20.3 µM (active). Also, the Potency result in test [2], in [8], in test [11], in test [20] and in test [16] was “inactive” in each case. Moreover, the call in test [6], in test [7], in test [9], in test [10], in test [13] and in test [14] was inactive. Besides, the outcome in test [15] was inactive.
For the compound `Cc1ccc(OP(=O)(Oc2ccccc2)Oc2ccccc2)cc1`, the Potency entry in test [1], in [2], in [8], in test [11] and in [16] was “inactive” each time. In test [5], the Potency is 983 nM (active). For the same compound, the result in test [6], in [7], in test [9], in test [10], in test [12] and in [13] was inactive. Besides, the compound was called inactive in test [14] and in test [15].
`BrCBr`: the Potency entry in test [1], in test [4], in test [5], in [11], in test [20] and in [16] was “inactive” in each case. For the same compound, the Potency entry in test [17] is “inactive”. In addition, the outcome in test [6], in [7], in [9], in test [10], in test [12] and in test [13] was inactive. In addition, the compound was called inactive in test [14] and in test [15].
As to `CCCN(CC)CC1COC2(CCC(C(C)(C)C)CC2)O1` (centres undefined), the Potency result in [1], in test [2], in test [4], in test [8], in test [11] and in test [20] was “inactive” throughout. The Potency entry in [16], in test [17] and in [18] was “inactive” throughout. The compound was called inactive in test [6], in test [7], in [9], in test [10], in [12] and in [13]. In addition, the compound was classed as inactive in test [14] and in [15].
